HIF-2a inh: HIF-2a reporter inhibitors, primary screen, luminescence, 786-0 RCC cells. 786-0 RCC cells HIF-2a reporter, luciferase luminescence, overnight. AID 624352, 2012. inhibition, % at 18.8 µM. 360,000 compounds, 0.72% hits;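 active means inhibition of the luminescence signal of 40% or more relative to plate controls, in a single-dose primary screen at 18.75 µM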
KKLEB cytotox: cytotoxicity in KKLEB CF airway cells, primary screen, cytotoxicity control for CF NF-kB inhibitor project, cell-based, uHTS, fluorescence assay plates | KKLEB CF airway cells viability, ATPlite luminescence, overnight; active compounds read low; cells stimulated with P. aeruginosa culture filtrate | activity change (cytotoxicity), % at 5 µM | 360,000 compounds, 0.36% hits | AID 602141, 2011;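 active means corrected activity change at or below -50% at 5 µM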
ABHD5-PLIN5 inh: ABHD5-PLIN5 interaction inhibitors, primary screen, cell lysate, split luciferase complementation, luminescence | Perilipin-5 (Homo sapiens) + 1-acylglycerol-3-phosphate O-acyltransferase ABHD5 (Homo … | Split G. princeps luciferase complementation, 4 h | inhibition, % at 4 µM | 360,000 compounds, 0.78% hits | AID 602281, 2012;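 active means inhibition above the mean inhibition across every tested compound plus 3 SD, cut at about 22% in these data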
Target sequence (Q00G26 whole entry, looked up): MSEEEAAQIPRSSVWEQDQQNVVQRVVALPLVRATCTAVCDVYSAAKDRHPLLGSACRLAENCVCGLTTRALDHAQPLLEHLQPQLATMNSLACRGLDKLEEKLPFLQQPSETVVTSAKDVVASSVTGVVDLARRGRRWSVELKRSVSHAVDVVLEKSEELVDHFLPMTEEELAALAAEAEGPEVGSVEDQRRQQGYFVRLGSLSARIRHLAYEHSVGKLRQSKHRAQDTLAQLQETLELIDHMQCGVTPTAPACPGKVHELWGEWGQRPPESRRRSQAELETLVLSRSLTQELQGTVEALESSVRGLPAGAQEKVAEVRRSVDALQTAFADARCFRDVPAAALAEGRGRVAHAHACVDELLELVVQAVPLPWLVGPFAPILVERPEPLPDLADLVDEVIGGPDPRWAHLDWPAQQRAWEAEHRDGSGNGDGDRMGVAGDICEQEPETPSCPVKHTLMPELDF
Target sequence (Q8WTS1 whole entry, looked up): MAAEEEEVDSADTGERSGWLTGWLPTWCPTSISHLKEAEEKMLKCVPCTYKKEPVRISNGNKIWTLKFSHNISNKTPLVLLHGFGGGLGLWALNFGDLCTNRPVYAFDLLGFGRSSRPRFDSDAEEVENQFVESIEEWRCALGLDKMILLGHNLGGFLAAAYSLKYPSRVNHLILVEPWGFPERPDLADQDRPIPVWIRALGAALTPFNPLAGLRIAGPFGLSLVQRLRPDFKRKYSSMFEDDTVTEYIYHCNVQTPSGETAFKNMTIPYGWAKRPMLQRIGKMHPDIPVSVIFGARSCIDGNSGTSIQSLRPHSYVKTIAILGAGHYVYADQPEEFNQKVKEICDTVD
Peg3 promoter: Peg3 promoter-driven luciferase inhibitors, primary screen, cell-based, HeLa, luciferase luminescence. HeLa PEG-Prom luciferase reporter, overnight. inhibition, % at 20 µM. 360,000 compounds, 1.7% hits. AID 588405, 2011;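 active means inhibition of at least 50% at 20 µM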
Mdm2 MdmX PPI: inhibitors of human Mdm2-MdmX association, primary screen, cell-based, luminescence, split luciferase, SaOS-2, uHTS. Protein Mdm4 (Homo sapiens) + E3 ubiquitin-protein ligase Mdm2 (Homo sapiens), …. SaOS-2 split-luciferase Mdm2/MdmX complementation. inhibition, % at 8 µM. 330,000 compounds, 3% hits. AID 485346, 2010;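 active means inhibition of at least 50% at 8 µM in the primary screen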
CF NFkB block: inhibitors of PAF-induced NF-kB signaling, primary screen, cell-based, GFP fluorescence, uHTS | 360,000 compounds, 0.86% hits | inhibition, % at 5 µM | KKLEB NF-kB-GFP reporter, GFP fluorescence overnight | AID 588850, 2011;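 active means at least 50% inhibition at 5 µM, scaled per plate between neutral and stimulator controls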;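 further: PAF is a Pseudomonas aeruginosa culture filtrate used as stimulus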
ABHD5 PLIN5 conf: ABHD5-PLIN5 interaction inhibitors, confirmation, biochemical, luminescence; shares compounds with ABHD5-PLIN5 inh; inhibition, % at 4 µM; 2,200 compounds, 67% hits; in the data active means inhibition above about 23%
HNF4 split-luc: HNF4 dimerization inhibitors, counter-screen for ABHD5-PLIN5 interaction inhibitor project, biochemical, split-luciferase complementation, luminescence | shares compounds with ABHD5-PLIN5 inh | inhibition, % at 4 µM | 2,200 compounds, 77% hits | AID 651674, 2012;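 active means mean inhibition across replicate wells exceeding the computed hit threshold, cut at about 13% in these data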;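 further: light from luciferase halves that rejoin when HNF4 fusion proteins dimerize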
Of the large screens only hits and unclear results are named; the others gave an inactive call (follow-up assays come after a bar, where shown). Hits are enriched below; roughly 4.6% of the tested compounds scored in any of these assays.

CCCCN(C(=O)C1CCCC1)c1c(N)n(Cc2ccccc2)c(=O)[nH]c1=O	none
O=C(c1ccoc1)N1CCC(CO)(CCc2ccccc2)CC1	none
COc1ccc(/C=C/C(=O)c2cc(F)ccc2OC(=O)c2ccc(OC)c(OC)c2)cc1OC	ABHD5-PLIN5 inh 46 | ABHD5 PLIN5 conf 77 | HNF4 split-luc 52
COc1ccc(NC(=O)CN(C)C(=O)c2cc(-c3ccccc3)nc3ccccc23)cc1	none
O=C(/C=C\c1ccco1)c1ccc(NC(=O)c2ccco2)cc1	ABHD5-PLIN5 inh 25 | ABHD5 PLIN5 conf 49 | HNF4 split-luc 47
CC(=O)Oc1ccc(N2C(=O)C3C(C2=O)C2(C)C=CC3(C)O2)cc1 (stereo not drawn)	none (no result: HIF-2a inh, KKLEB cytotox, ABHD5-PLIN5 inh, Peg3 promoter, CF NFkB block)
COc1ccccc1NS(=O)(=O)c1ccc2oc(N)nc2c1	none
COc1cc(/C=C(\C#N)c2ccccn2)cc(OC)c1O	none
CC(=O)N(C1CC(C)C(C#N)(C#N)C1(C#N)C#N)N(C)C (stereo not drawn)	HIF-2a inh 46, ABHD5-PLIN5 inh 24, Peg3 promoter 102 | ABHD5 PLIN5 conf 52 | HNF4 split-luc 95
O=[N+]([O-])c1ccccc1S(=O)(=O)Nc1ccc(S(=O)(=O)N2CCCC2)cc1	ABHD5-PLIN5 inh 33.2 | ABHD5 PLIN5 conf 34.5 | HNF4 split-luc 47.9
O=C(CSCc1cc(=O)n2nc(C3CC3)sc2n1)Nc1ccccc1Cl	none
CC1=C(C(=O)OCc2ccccc2)C(c2cccc([N+](=O)[O-])c2)NC(=O)N1 (stereo not drawn)	none
CC(=NCCc1c(C)[nH]c2ccc(C)cc12)C1=C(O)CC(c2ccccc2)CC1=O (stereo not drawn)	none
O=C1NC(=O)/C(=C/c2ccc(N3CCOCC3)o2)N1	ABHD5-PLIN5 inh 29 | ABHD5 PLIN5 conf 27 | HNF4 split-luc 47
CCOC(=O)CSc1nnc(NCC(=O)OC)c(=O)[nH]1	ABHD5-PLIN5 inh 25.9 | ABHD5 PLIN5 conf 41.5 | HNF4 split-luc 79.5
Cc1onc(C(=O)Nc2cccc(C(F)(F)F)c2)c1[N+](=O)[O-]	none
CCOC(=O)C1CCN(C(=O)C2CCCN2S(=O)(=O)c2ccc(Cl)cc2)CC1 (stereo not drawn)	none
CC1CN(c2cc(=O)n(-c3ccccc3)c(=O)[nH]2)CC(C)O1 (stereo not drawn)	ABHD5-PLIN5 inh 35.5 | ABHD5 PLIN5 conf inactive | HNF4 split-luc inactive
N#Cc1ccc(C(C(=O)NC2CCCCC2)n2c(=O)c(-c3ccco3)nc3ccccc32)cc1 (stereo not drawn)	ABHD5-PLIN5 inh 82 (no result: KKLEB cytotox, Peg3 promoter, Mdm2 MdmX PPI, CF NFkB block) | ABHD5 PLIN5 conf 84 | HNF4 split-luc 32
CCCCCCCCCC[n+]1cccc2c3ccccc3ccc21	KKLEB cytotox -50, ABHD5-PLIN5 inh 27, Peg3 promoter 75 (no result: Mdm2 MdmX PPI) | ABHD5 PLIN5 conf inactive | HNF4 split-luc inactive
CCCCn1c(N)c(N(CCC(C)C)C(=O)C2=NN(c3cc(C)ccc3C)C(=O)CC2)c(=O)[nH]c1=O	none
CC1CCC2(CC1)NC(=O)N(CC(=O)Nc1ccc(F)cc1)C2=O (stereo not drawn)	none
COc1ccc(N2C(=O)CC(Sc3nnc(-c4ccccc4)o3)C2=O)cc1 (stereo not drawn)	ABHD5-PLIN5 inh 43, Peg3 promoter 85 | ABHD5 PLIN5 conf 55 | HNF4 split-luc 83
Cn1ccc2c(N3c4ccccc4CCc4ccccc43)cc3c(c21)C1CCC3C1 (stereo not drawn)	none (no result: Mdm2 MdmX PPI)
CCCCCNC(=O)C(C1CC1)n1c(=O)c(-c2ccco2)nc2ccccc21 (stereo not drawn)	ABHD5-PLIN5 inh 31 (no result: KKLEB cytotox, Peg3 promoter, Mdm2 MdmX PPI, CF NFkB block) | ABHD5 PLIN5 conf 61 | HNF4 split-luc 23
COc1cc2cc(C(=O)N(C)C3CCS(=O)(=O)C3)[nH]c2cc1OC (stereo not drawn)	none
CCOC(=O)COc1ccc(Br)cc1/C=C\c1[nH]c(=O)[nH]c(=O)c1[N+](=O)[O-]	ABHD5-PLIN5 inh 64 | ABHD5 PLIN5 conf 85 | HNF4 split-luc 94
COc1cccc(N(C(=O)Cn2nnc(-c3ccc(F)cc3)n2)C(C(=O)NCC2CCCO2)c2ccc(Cl)cc2)c1 (stereo not drawn)	none
C=CCn1c(=S)[nH]c2scc(-c3ccc(C)o3)c2c1=O	ABHD5-PLIN5 inh 31.6 | ABHD5 PLIN5 conf inactive | HNF4 split-luc 66.1
CC(=O)N(C1=C(Cl)C(=O)c2ccccc2C1=O)C1CCCCC1	HIF-2a inh 82, ABHD5-PLIN5 inh 33, Peg3 promoter 105 | ABHD5 PLIN5 conf 84 | HNF4 split-luc 110
O=C(NCCO)c1ccc2nc(-c3ccco3)c(-c3ccco3)nc2c1	none
Cc1noc(C)c1S(=O)(=O)N(C)C[C@@H]1OCc2cnnn2CCCC(=O)N([C@@H](C)CO)C[C@H]1C	none (no result: Mdm2 MdmX PPI)
COc1cc(C(C2C(=O)CC(C)(C)CC2=O)C2C(=O)CC(C)(C)CC2=O)ccc1OC(C)=O	ABHD5-PLIN5 inh 25 | ABHD5 PLIN5 conf 37 | HNF4 split-luc 33
CCN(c1ccccc1)S(=O)(=O)c1cc(C(=O)NCc2ccco2)ccc1C	ABHD5-PLIN5 inh 26.9 | ABHD5 PLIN5 conf inactive | HNF4 split-luc 13.6
O=C(/C=C/c1ccccc1Cl)c1ccccc(=O)c1O	ABHD5-PLIN5 inh 33, Peg3 promoter 71 (no result: Mdm2 MdmX PPI) | ABHD5 PLIN5 conf 59 | HNF4 split-luc 43
NS(=O)(=O)c1cccc(NC(=O)CSc2nnc(NC3CC3)s2)c1	none (no result: Mdm2 MdmX PPI)
O=S(=O)(c1c(F)cccc1F)N1CCN(Cc2c(O)ccc3ccccc23)CC1	ABHD5-PLIN5 inh 26.6 | ABHD5 PLIN5 conf 43.1 | HNF4 split-luc 77.4
O=C(NCCc1ccco1)C(=O)NCC1OCCCN1S(=O)(=O)c1ccc(F)cc1 (stereo not drawn)	none
Nc1nc(N2CCN(C/C=C/c3ccccc3)CC2)nc2ccccc12	ABHD5-PLIN5 inh 28 | ABHD5 PLIN5 conf 31 | HNF4 split-luc inactive
CC1=NOC(=O)/C1=C\c1ccc(-c2ccc(Br)cc2)o1	ABHD5-PLIN5 inh 38, Peg3 promoter 89 (no result: Mdm2 MdmX PPI) | ABHD5 PLIN5 conf 93 | HNF4 split-luc 106
COc1cccc(-c2nnc3n2N=C(c2cc(OC)ccc2OC)CS3)c1	none
COc1ccc(Nc2cc(=O)n(C3CCCCC3)c(=O)[nH]2)c(OC)c1	none
CCOc1ccccc1/C=C/c1nc2ccccc2[nH]c1=O	ABHD5-PLIN5 inh 27 | ABHD5 PLIN5 conf 50 | HNF4 split-luc 46
Cc1[nH]c2ccccc2c1C1=CC(=O)C=CC1=O	ABHD5-PLIN5 inh 49.2, Peg3 promoter 76.1, CF NFkB block 73.8 (no result: Mdm2 MdmX PPI) | ABHD5 PLIN5 conf 45.9 | HNF4 split-luc 80.3
Cc1nnc(SCC(=O)NNC(=O)c2ccc(F)cc2)n1Cc1ccccc1	none
COc1cc2nc(SCc3ccc(Cl)cc3Cl)n(Cc3cccs3)c(=N)c2cc1OC	none
C=CC(=O)N1C/C(=C/c2ccccc2)C(=O)/C(=C\c2ccccc2)C1	HIF-2a inh 91.4, ABHD5-PLIN5 inh 101.0, Peg3 promoter 105.9, CF NFkB block 81.3 (no result: Mdm2 MdmX PPI) | ABHD5 PLIN5 conf 103.2 | HNF4 split-luc 107.3
